# Experimental data as given in the supplement of paper PMC3334620.
# Whole data set: some 33,000 sequences, median “E-score (-0.5 to 0.5)” near -0.015, cut for the highest 2% near 0.3. What follows is part of a selection rich in the highest values, with near analogues and random picks from the rest.
# Biological target: T1, Abf1 (UniProt P14164)
# T1 sequence: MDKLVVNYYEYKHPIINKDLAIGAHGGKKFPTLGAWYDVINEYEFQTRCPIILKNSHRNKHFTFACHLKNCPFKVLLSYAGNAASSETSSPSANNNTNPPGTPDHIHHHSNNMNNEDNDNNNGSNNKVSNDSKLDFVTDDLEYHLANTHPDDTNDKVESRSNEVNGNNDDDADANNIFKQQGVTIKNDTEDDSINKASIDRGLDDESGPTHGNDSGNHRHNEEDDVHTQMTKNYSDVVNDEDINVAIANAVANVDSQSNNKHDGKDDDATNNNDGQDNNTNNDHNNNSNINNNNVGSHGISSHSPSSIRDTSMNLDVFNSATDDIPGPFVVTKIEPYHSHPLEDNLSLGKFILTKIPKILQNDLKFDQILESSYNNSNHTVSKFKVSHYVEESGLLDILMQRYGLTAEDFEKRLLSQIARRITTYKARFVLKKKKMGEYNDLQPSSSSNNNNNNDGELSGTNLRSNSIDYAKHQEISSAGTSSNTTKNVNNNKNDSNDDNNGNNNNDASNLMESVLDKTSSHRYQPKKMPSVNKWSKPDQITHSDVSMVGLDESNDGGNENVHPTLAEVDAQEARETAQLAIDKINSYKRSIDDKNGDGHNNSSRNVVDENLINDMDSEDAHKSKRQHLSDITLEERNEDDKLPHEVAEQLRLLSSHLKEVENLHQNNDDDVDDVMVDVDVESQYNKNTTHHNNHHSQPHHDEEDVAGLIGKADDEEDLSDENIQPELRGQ
# Assay: PBM E-score (8-mer binding enrichment) (E-score (-0.5 to 0.5)); higher = stronger / more preferred TF binding
# Settings: protein concentration: 200 nM; construct: GST-full length
# Experimental: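 Universal 'all 10-mer' protein binding microarrays (Agilent AMADID 015681) probed with GST-tagged S. cerevisiae TFs (full-length or DBD) made by in vitro transcription/translation (PURExpress), about 100-200 nM. Bound TF was detected with fluorescent anti-GST. Each ungapped 8-mer (which stands for itself and its reverse complement) is scored by the PBM enrichment score (E-score), a modified Wilcoxon-Mann-Whitney statistic from -0.5 to +0.5, computed with the Universal PBM Analysis Suite. Scale: above 0.35 generally sequence-specific binding.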
row,Sequence,PBM E-score
1,ACGCCAGA,-0.081
2,AATGACTA,0.222
3,GTTCACTA,0.115
4,CTTACGAC,0.103
5,CGTGACGA,0.351
6,GCAGGGAC,-0.131
7,GAGAGTGA,0.324
8,AGTGTTCA,-0.11
9,ACCGAGGT,-0.113
10,AATACTAC,0.301
11,ATGTAGGG,-0.256
12,GTGTGACA,0.116
13,GAATTAAA,0.00779
14,CATCATGC,0.128
15,CATCGCGA,0.2
16,ACTGGTAT,0.0243
17,CTGTTTGC,0.0145
18,AGTGATAA,0.445
19,CGTAGAAA,0.318
20,GTCGTTGA,0.327
21,AGTGTGGA,-0.0464
22,CGGATAGA,0.147
23,AATTGACT,-0.00646
24,CGCGTTGA,0.0564
25,CTAAGCGC,-0.121

row,Sequence,PBM E-score
1,AACGACGG,0.249
2,CTGTGATC,0.0861
3,GTTGAGAA,0.098
4,GGGTTTGA,0.121
5,AATCGTGA,0.175
6,TATGCGGA,0.0153
7,ATTATCAC,0.434
8,ATATCAAA,0.0352
9,ACATCCTA,0.0617
10,GACGGGAA,0.098
11,ATTCGTAA,0.203
12,GACGATAC,0.278
13,ACACTCAA,0.123
14,CCATCGCA,-0.0576
15,GATGATGC,0.152
16,GCCGTAGC,0.0651
17,CGGTACGA,0.291
18,ACTTATCC,0.11
19,GGACGAGA,0.145
20,CTCGCATA,-0.0654
21,AAATGATA,0.409
22,ATCCACGG,0.316
23,CATCGTGA,0.135
24,GTAGTGAC,0.35
25,AGCAGGCA,-0.114

row,Sequence,PBM E-score
1,ACCGTGCG,0.315
2,ATACGGCA,0.376
3,GGGAACCA,-0.249
4,CTACGGTA,0.138
5,AAACCGGA,0.00218
6,ACGGCGAG,0.111
7,ACTTATCA,0.231
8,AATACGGC,0.32
9,ATGACACA,0.266
10,CTCACGTA,-0.0341
11,CACAAAGA,0.0323
12,ATCGCGAA,0.199
13,GTGACGCA,0.103
14,AGTAGAGC,-0.168
15,GCACCCAA,-0.239
16,CATCGTCA,0.297
17,CTCATGTC,0.0937
18,CTACACGA,0.247
19,GGCATCAC,0.0726
20,CGTTCGAC,0.122
21,GACGTAGA,0.0745
22,GTATGATA,0.327
23,AACGTTTA,-0.0328
24,ACGTATAT,0.193
25,GTGACAGA,0.359

row,Sequence,PBM E-score
1,TATCATGA,0.306
2,TATCACCA,0.364
3,GATCGACA,0.013
4,TGTCGTAA,0.103
5,ATAAGATG,0.201
6,ACGCACGC,-0.0387
7,TACACGGA,0.329
8,ACAGTCGC,-0.0877
9,ACGTATCT,-0.0664
10,ATACGTAA,0.24
11,CGACGGTC,0.173
12,GAAATCAA,0.0471
13,CGGGGAGC,-0.00752
14,TCGTCGAA,0.355
15,GGTCGTGA,0.195
16,AAACGACT,0.152
17,AACGAAAA,0.103
18,AGATGACA,0.316
19,ATCATTCA,0.278
20,AAGATGAT,0.304
21,GGGCAGCA,-0.256
22,CGCGGGAC,-0.172
23,CGAATTCC,-0.0103
24,CTGATCTA,-0.106
25,CCCCGGAC,-0.105

row,Sequence,PBM E-score
1,AATTGAAA,0.116
2,AATGTCAA,-0.00569
3,ACGTACGT,0.335
4,GACAATCC,0.0976
5,GCTGGAGA,-0.0857
6,CCATATCA,0.163
7,CCCTTAGG,-0.0737
8,AACAGCCC,-0.373
9,AGACCCCG,-0.0859
10,AGAGGGTC,-0.274
11,ACGTAAAT,0.113
12,ATCATTTG,0.276
13,ATAAGGAT,-0.00817
14,AAAGGCAG,0.17
15,CCGTAGAC,0.0491
16,AAGCTAAC,0.0254
17,TCACGTCA,0.331
18,GATCACTA,0.389
19,TATTATGA,0.0866
20,CCGTATAC,0.272
21,CATGCCGG,-0.00463
22,GCGCCGTA,0.291
23,TATATTAA,0.167
24,AGATATCG,0.11
25,ATCGTGCG,0.366

row,Sequence,PBM E-score
1,GAGATCAA,0.109
2,GGTCCCAA,-0.136
3,GGTTGGAA,-0.166
4,CGTTAGTC,0.00116
5,CATTGGTC,-0.0867
6,ATCGTCGA,0.289
7,AGTGAGAT,0.147
8,CTAAGCGA,-0.0187
9,CGTACAGC,-0.0515
10,CTAATTCC,0.0379
11,CATCACGC,0.191
12,GATATAAA,0.22
13,GTCCCGAA,0.00205
14,ACTCGTAG,0.16
15,GCCTACCC,-0.25
16,CATGTCAG,0.0449
17,GGGTACGA,0.0568
18,GCCTCCAA,-0.121
19,TGTACCAA,0.0776
20,GCATACGA,0.0403
21,AACATCAT,0.309
22,AATATCAT,0.391
23,CCGTATGA,0.408
24,GAATGACA,0.311
25,AACGATCT,0.303

row,Sequence,PBM E-score
1,CGTATAAC,0.366
2,CGTAGAAG,0.222
3,AGGGACCG,-0.0817
4,CGCCGCCG,-0.223
5,TAAGTCTA,-0.136
6,CGAAGGGC,-0.116
7,GAGTGCCA,-0.212
8,ATACTTGA,-0.0426
9,CACAACGC,-0.174
10,GTTCCGGA,-0.0188
11,CGGCAGGC,-0.0216
12,CATACGAG,0.171
13,CGATATCC,0.17
14,ACGCACGT,0.105
15,GTACTGCA,-0.101
16,GGTGATAA,0.404
17,ATATATAC,0.262
18,CAGAAACA,-0.0715
19,AGCACTGG,-0.168
20,CCGTACGG,0.29
21,AAATGGGT,-0.0572
22,AATTCCAC,0.0539
23,GGAGAGCA,-0.253
24,AGGTCAGC,-0.0373
25,CATGCGGC,-0.229

row,Sequence,PBM E-score
1,CAGTGAAA,0.0736
2,ATACGACG,0.341
3,ATCTTATG,0.0695
4,ATCATTCC,0.25
5,CGGGATGA,0.0791
6,CAGCAAGG,-0.192
7,GGTGACAA,0.423
8,CAACGACA,0.208
9,ACCGTGCC,0.0366
10,ATTAGTGC,0.148
11,ACGCGGGC,-0.0155
12,CGCGCCTC,-0.14
13,GAAGTGAA,0.064
14,AAGTACGA,0.151
15,TCGTCGCA,0.322
16,AGTATCAT,0.286
17,CCGCGACA,0.154
18,CGCCTGTA,-0.234
19,ATATCCAA,0.149
20,ACGGGCGA,-0.00147
21,GCTCGTAA,0.118
22,ATATAAAG,0.146
23,ACGTATAA,0.304
24,AACTGAGA,0.0232
25,ACAGTGAT,0.294

row,Sequence,PBM E-score
1,CTCCGGCC,-0.212
2,TAAACTCA,-0.0231
3,AAATGATG,0.318
4,CGCGCAGA,0.103
5,ACGAACGA,0.314
6,ATTGATAA,0.27
7,GCAGGCAC,-0.145
8,ACGATATG,0.304
9,ACCGTCAT,0.362
10,AGTTGTGC,-0.108
11,TAAGATCA,0.314
12,AATTCCGT,0.115
13,GGGACATA,-0.00523
14,CCTACGAG,0.163
15,AAATCACA,0.0176
16,GCTCGTGA,0.0759
17,ACATCATA,0.169
18,AGAGCGTC,0.0295
19,TGACTTAA,0.061
20,TCGGCGAA,0.00757
21,ATGACGAC,0.265
22,TTACATAA,0.197
23,ATCGCGAG,0.138
